# Source: PubChem BioAssay (Broad Institute)
# aSyn UTR act = Activators via SNCA 5'UTR binding, MLPCN; alpha-synuclein 5'UTR reporter, activators screen; activity score, % (tested at 7.5 µM), hits read low; 300,000 tested, 7.1% active; AID 1814; in the data active = activity score below about -60%
# * marks the source's active call; other numbers are inactive results. The list is a sample of the results.
SMILES,aSyn UTR act
Fc1cccc(Cl)c1CSc1ccc(-c2cccnc2)nn1,-79.5*
O=C(CCS(=O)(=O)c1ccccc1)Nc1ccc(-c2nc3ccccc3s2)c(O)c1,-93.1*
Nc1c(C(=O)Nc2cccc(C(=O)O)c2)sc2nc3c(cc12)CCCC3,76.6
O=C(Nc1ccc(S(=O)(=O)NC2=NCCCCC2)cc1)c1ccc([N+](=O)[O-])s1,-65.5*
Cc1ccc(C2NC(=O)c3ccccc3N2)s1 (stereo not drawn),-168.1*
O=C(Nc1ccccc1F)C1COc2ccccc2O1 (stereo not drawn),-90.8*
O=C(N/N=C/c1cccnc1)c1cccs1,-81.5*
O=C(Nc1ccc2c(c1)OCO2)c1cnccn1,-105.7*
O=C(Nc1ccc(F)cc1)c1csc(Cc2ccccc2)n1,-110.1*
CC1CCCN(c2ncnc3c2cnn3-c2ccc(Cl)cc2)C1 (stereo not drawn),98.0
O=C(COc1cc(F)ccc1[N+](=O)[O-])Nc1cccc(Br)c1,-71.3*
COc1ccccc1CCC(=O)Nc1ccc(C)cc1Cl,-160.2*
C/C(=N\Nc1nccnc1Cl)c1ccc(O)c(C)c1,-180.5*
CCOC(=O)c1ccc(NS(=O)C23CC4CC(CC(C4)C2)C3)cc1 (stereo not drawn),-109.9*
CCCNC(=O)c1ccc2c(=O)c(O)c(-c3ccc(C)cc3)[nH]c2c1,68.6
COc1cc(O)c2c(=O)cc(-c3ccccc3)oc2c1,-144.9*
CCCC1c2ccc(C)n2CCN1C(=O)Nc1ccccc1Cl (stereo not drawn),-120.3*
COc1ccc(NC(=O)Nc2nnc(-c3ccccc3F)s2)cc1,-134.3*
C/C=C/c1ccc(OCC(=O)OCc2csc(Nc3ccc(C)cc3)n2)c(OC)c1,-176.8*
O=[N+]([O-])c1cc(-c2nc(-c3ccncc3)no2)ccc1Cl,-79.3*
CN(C)c1ccc(C(=O)/C=C/c2ccccc2)cc1,-158.8*
COC1=C(C)C(O)=C(C(=O)/C=C/c2ccccc2)C(=O)C1(C)C,-104.3*
C=C(C)Cn1cnc2c(oc3nc4c(cc32)CCCC4)c1=O,-85.0*
CC(C)(C)C(=O)Nc1nnc(SCc2cccc(F)c2)s1,-174.1*
O=C(/C=C/c1ccccc1)Nc1scc(-c2ccccc2)c1C(=O)O,-84.2*
SMILES,aSyn UTR act
COc1ccc(OCCCSc2ncccn2)cc1,-168.3*
Cc1occc1C(=O)Nc1nnc(-c2cccs2)s1,-351.4*
CC(/C=N/NC(=O)c1cccnc1)=C\c1ccccc1,-124.2*
C=CCNC(=O)N1CCCC(C(=O)c2cccc(OC(C)C)c2)C1 (stereo not drawn),-88.9*
O=C(Nc1ccc(Br)c(Cl)c1)c1ccco1,-162.5*
Nc1cc(C2CCCC2)nn1-c1ccccc1,-128.0*
COc1ccc(/C(C)=N/NC(=O)c2ccccc2N)cc1,-92.0*
CC1CCC(NC(=O)c2ccc(NC(=O)CC3SC(N4CCCC4)=NC3=O)cc2)CC1 (stereo not drawn),-129.4*
COc1cccc(/C=N/NC(=O)c2cc3c(OC)cccc3[nH]2)c1O,85.5
O=C(CSc1nncs1)Nc1ccc2c(c1)OCCO2,-102.4*
CCc1nnc(NC(=O)c2cc(-c3ccccc3)nn2-c2ccccc2)s1,-164.6*
CNc1nnc(CSc2nc3ccccc3s2)s1,-87.8*
C/C(=C\c1ccc(N)cc1)c1nc2ccccc2[nH]1,-172.0*
CCc1cc(C(=O)NNC(=S)Nc2ccccc2C)cs1,-147.4*
Cc1cccc(C(=O)OCC(=O)c2ccc3c(c2)OCO3)c1O,-153.5*
O=C1/C(=C/Nc2cccc([N+](=O)[O-])c2)CCc2ccccc21,-186.3*
CCOc1cccc(C(=O)Nc2ccc(N3CCCC3)cc2)c1,-65.7*
O=C(C[n+]1cc(-c2ccc(F)cc2)n2c1CCC2)N1c2ccccc2Sc2ccccc21,-180.6*
COc1ccccc1NC(=S)N/N=C/c1ccc(O)cc1,-156.8*
CC(NC(=O)c1cc(COc2c(F)cccc2F)on1)c1cnn(-c2ccccc2)c1 (stereo not drawn),-90.8*
Cc1cccc(NC(=O)c2cc(=O)c3ccccc3o2)n1,-132.4*
NC(=O)c1c(NC(=O)c2ccc(F)cc2Cl)sc2c1CCC2,-96.1*
Cc1c(C(=O)NCc2ccccn2)oc2ccccc12,-137.9*
O=C(NC(=S)Nc1ccc(N2CCCCC2)c(Cl)c1)c1cccs1,-109.8*
COc1cc(CNc2ccc3[nH]c(=O)[nH]c3c2)ccc1OCc1ccccc1,-86.3*
SMILES,aSyn UTR act
COC(=O)c1ccc(CN2C(=O)NC(Cc3c[nH]c4ccccc34)C2=O)cc1 (stereo not drawn),-95.5*
Cc1cc(C(=O)COC(=O)C2=COCCO2)c(C)n1-c1ccc2c(c1)OCO2,-134.3*
O=C(Nc1ccccc1)O/N=C/c1ccc(F)cc1,-189.4*
O=C(Nc1ccc(Cl)cc1C(F)(F)F)c1ccc(Cl)cc1,-104.4*
Cc1ccc(NC(=O)/C=C/c2ccc(Cl)cc2)nc1,-157.7*
COc1ccc(/C(N)=N/OC(=O)/C=C/c2ccccc2)cc1,-88.5*
Cc1oc2c(c1C(=O)O)C(=O)c1ccccc1C2=O,-62.0*
CC(C)c1ccc2c(c1)CCC1C(C)(CN)CCCC21C (stereo not drawn),96.7
c1ccn2c(c1)nc1c2nc2ccccn21,-189.2*
Cc1nnsc1S(=O)c1ccc(Cl)c(Cl)c1 (stereo not drawn),-89.2*
CCOC(=O)c1c(C)[nH]c(C=O)c1Cc1cccc(Cl)c1,53.5
Cc1ccccc1CS(=O)(=O)c1ncc(Cl)c(C(=O)Nc2ccc(F)cc2)n1,64.2
CCC(CC)C(=O)Nc1cccc(C(=O)Nc2ccc3c(c2)OCO3)c1,-120.7*
COc1ccc(-c2csc(NC(=O)CSc3nc(SC)ns3)n2)cc1,-102.1*
CN1C(=O)C2C=CC1C1C(=O)N(c3ccccc3)C(=O)C21 (stereo not drawn),-301.9*
CCOC(=O)c1c(C)[nH]c(C(=O)OCC(=O)Nc2sccc2C(N)=O)c1C,-118.6*
CC(C)(C)c1ccc(-c2noc(CCC(=O)Nc3cccnc3)n2)cc1,76.9
COCCC1CCCCN1C(=O)c1cc(COc2cccc(C(C)=O)c2)on1 (stereo not drawn),-95.8*
O=C(/C=C/c1ccccc1Cl)c1ccc[nH]1,-342.9*
Cc1ccc2cc3c(N)c(C(=O)N4CC(=O)Nc5ccccc54)sc3nc2c1,82.1
CC(C)CCNC(=O)c1ccccc1NC(=O)C1=CSCCO1,-119.0*
O=C(N/N=C/c1ccccc1C(F)(F)F)c1ccc(O)cc1,-134.8*
Fc1cccc(NC(=S)NNc2ccccc2)c1,-139.9*
O=C(Cc1ccccc1)Nc1ccc(NC(=O)c2ccccc2)nc1,-183.6*
COCC(C)n1c(C)cc(C(=O)CSc2nnnn2-c2ccc(O)cc2)c1C (stereo not drawn),-81.6*
SMILES,aSyn UTR act
COc1ccc(NC(=O)c2ccccc2NC(=O)CSc2ccc(Cl)cc2)cc1,-67.3*
O=c1cc(/C=C/c2c(F)cccc2Cl)[nH]c2ccccc12,-102.4*
Cc1ccc(/C(C#N)=C\c2ccc(N3CCOCC3)o2)cc1,-312.5*
CC12CCC(C(=O)Nc3nc4ccc(Br)cc4s3)(OC1=O)C2(C)C (stereo not drawn),-92.0*
O=C(Nc1ccc(-n2cc(Cl)cn2)cc1)c1ccncc1,-92.2*
CSCc1ccc(C(=O)Nc2cccc(C)c2C)cc1,-81.9*
